# According to publication PMC7862700, “An all-to-all approach to the identification of sequence-specific readers for epigenetic DNA modifications on cytosine”:
# Legend:
# Test in all cases: DAPPL (digital affinity profiling via proximity ligation, sequencing); 10 mM Tris-HCl pH 7.5, 50 mM NaCl, 1 mM DTT, 4% glycerol, room temperature, 30 min; GST-TFs on glutathione beads, 16-mer random dsDNA library, 0.1% formaldehyde crosslink after washing; high values mean tight binding
# FEV = target: T1, FEV (Homo sapiens, UniProt Q99581 1-238); details: protein: recombinant; tags: N-terminal GST; dsDNA, one strand shown
# T1 sequence: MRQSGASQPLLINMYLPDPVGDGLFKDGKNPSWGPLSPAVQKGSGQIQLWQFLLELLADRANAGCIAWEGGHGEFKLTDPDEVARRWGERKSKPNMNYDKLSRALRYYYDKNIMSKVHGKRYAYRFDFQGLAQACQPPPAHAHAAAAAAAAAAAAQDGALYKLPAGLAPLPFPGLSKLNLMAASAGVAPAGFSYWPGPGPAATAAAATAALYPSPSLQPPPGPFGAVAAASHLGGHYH
# In short: (§1)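 In yeast, human transcription factors were expressed with a GST fusion, then pulled down on glutathione beads and given DNA barcodes. Pooled with a tag-only sample, they were exposed to 200 nmole of a 16-mer random double-stranded DNA library (Tris/NaCl/DTT/glycerol buffer, room temperature, 30 min), washed, crosslinked with 0.1% formaldehyde, proximity-ligated using BsaI/T4 ligase for 1 h at 37 °C, PCR-amplified and read on an Illumina NextSeq500. Each hexamer's frequency of reads for a factor, divided by the matching frequency for the tag-only sample, gives the binding signal.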
# ETV5 = ETV5 (Homo sapiens, UniProt P41161 1-510); details: protein: recombinant; tags: N-terminal GST; dsDNA, one strand shown
# Sequence of ETV5 (P41161 whole entry): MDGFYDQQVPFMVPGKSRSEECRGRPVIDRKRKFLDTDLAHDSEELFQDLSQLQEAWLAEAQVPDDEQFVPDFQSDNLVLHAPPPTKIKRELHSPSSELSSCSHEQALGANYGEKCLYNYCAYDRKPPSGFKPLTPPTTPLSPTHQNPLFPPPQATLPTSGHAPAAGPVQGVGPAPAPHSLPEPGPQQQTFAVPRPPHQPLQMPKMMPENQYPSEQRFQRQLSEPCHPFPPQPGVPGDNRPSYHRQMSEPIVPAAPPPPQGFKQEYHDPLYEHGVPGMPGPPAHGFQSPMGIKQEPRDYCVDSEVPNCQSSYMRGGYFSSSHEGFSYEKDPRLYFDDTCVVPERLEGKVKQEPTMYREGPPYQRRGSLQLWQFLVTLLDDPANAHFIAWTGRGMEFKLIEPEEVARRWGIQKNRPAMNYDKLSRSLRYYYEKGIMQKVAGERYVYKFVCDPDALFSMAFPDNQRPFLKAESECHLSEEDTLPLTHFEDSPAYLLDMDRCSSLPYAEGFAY
# In short: as §1
# HSF1 = HSF1 (Homo sapiens, UniProt Q00613 1-529); details: protein: recombinant; tags: N-terminal GST; chain copies: 3; dsDNA, one strand shown
# Sequence of HSF1 (Q00613 whole entry): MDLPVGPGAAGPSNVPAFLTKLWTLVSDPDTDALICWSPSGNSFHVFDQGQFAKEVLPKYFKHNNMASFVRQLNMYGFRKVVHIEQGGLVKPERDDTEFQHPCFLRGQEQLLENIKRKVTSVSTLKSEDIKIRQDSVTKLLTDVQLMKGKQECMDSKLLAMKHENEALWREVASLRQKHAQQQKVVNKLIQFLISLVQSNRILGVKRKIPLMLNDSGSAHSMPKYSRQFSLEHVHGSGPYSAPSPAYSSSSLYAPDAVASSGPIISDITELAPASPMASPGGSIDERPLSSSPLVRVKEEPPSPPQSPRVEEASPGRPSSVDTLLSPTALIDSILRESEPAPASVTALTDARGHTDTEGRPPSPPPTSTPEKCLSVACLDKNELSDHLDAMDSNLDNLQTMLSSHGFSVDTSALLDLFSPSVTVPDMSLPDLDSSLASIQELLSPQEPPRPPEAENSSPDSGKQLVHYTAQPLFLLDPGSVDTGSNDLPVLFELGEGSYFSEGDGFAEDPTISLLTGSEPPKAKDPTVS
# In short: as §1
# SPIC = target: T2, SPIC (Homo sapiens, UniProt Q8N5J4 1-248); details: protein: recombinant; tags: N-terminal GST; dsDNA, one strand shown
# T2 sequence: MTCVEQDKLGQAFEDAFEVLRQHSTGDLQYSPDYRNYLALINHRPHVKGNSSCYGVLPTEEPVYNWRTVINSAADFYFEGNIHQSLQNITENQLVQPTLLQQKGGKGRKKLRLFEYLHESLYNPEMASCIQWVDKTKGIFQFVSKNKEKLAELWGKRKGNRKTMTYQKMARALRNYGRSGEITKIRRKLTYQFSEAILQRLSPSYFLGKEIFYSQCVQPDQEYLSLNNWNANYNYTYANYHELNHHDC
# In short: as §1
# ELF4 = ELF4 (Homo sapiens, UniProt Q99607 1-663); details: protein: recombinant; tags: N-terminal GST; dsDNA, one strand shown
# Sequence of ELF4 (Q99607 whole entry): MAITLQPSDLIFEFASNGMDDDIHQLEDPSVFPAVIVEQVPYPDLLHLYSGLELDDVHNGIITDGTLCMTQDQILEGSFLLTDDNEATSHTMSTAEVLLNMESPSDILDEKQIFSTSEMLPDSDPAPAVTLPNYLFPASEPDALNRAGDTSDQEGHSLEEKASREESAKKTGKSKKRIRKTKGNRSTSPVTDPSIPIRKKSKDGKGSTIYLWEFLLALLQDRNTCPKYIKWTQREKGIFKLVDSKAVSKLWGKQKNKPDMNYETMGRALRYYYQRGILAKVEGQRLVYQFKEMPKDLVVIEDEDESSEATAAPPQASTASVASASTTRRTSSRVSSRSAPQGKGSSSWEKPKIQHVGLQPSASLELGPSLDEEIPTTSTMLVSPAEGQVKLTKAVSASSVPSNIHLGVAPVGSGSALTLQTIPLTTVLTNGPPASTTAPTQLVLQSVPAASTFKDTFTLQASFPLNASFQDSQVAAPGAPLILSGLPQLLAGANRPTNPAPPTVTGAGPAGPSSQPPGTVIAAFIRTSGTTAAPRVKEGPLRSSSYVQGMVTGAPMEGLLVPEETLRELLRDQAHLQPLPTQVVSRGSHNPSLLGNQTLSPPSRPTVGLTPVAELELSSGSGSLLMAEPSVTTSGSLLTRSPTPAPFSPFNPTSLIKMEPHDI
# In short: as §1
# ELK4 = target: T3, ELK4 (Homo sapiens, UniProt P28324-2 1-405); details: protein: recombinant; tags: N-terminal GST; dsDNA, one strand shown
# T3 sequence: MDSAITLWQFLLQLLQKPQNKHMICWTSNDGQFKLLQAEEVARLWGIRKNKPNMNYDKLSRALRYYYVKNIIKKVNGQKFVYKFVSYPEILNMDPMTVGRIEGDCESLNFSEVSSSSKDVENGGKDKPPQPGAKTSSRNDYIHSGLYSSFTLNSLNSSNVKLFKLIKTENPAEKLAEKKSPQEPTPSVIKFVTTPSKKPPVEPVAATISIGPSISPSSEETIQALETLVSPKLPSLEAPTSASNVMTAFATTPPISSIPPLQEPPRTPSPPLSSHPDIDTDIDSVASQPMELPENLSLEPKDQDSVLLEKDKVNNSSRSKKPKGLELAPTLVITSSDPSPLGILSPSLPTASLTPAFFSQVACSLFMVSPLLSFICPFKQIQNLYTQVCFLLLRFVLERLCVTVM
# In short: as §1
# ETV2 = target: T4, ETV2 (Homo sapiens, UniProt O00321 1-342); details: protein: recombinant; tags: N-terminal GST; dsDNA, one strand shown
# T4 sequence: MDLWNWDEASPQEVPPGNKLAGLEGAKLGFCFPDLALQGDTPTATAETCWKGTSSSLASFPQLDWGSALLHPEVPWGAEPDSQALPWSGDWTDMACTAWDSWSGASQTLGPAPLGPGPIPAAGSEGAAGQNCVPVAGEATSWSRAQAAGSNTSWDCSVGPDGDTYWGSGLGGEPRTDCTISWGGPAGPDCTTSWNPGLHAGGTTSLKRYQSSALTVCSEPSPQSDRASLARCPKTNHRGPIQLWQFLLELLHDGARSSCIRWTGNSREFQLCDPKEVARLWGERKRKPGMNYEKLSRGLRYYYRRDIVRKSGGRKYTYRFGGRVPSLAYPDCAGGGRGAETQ
# In short: as §1
# ELF3 = target: T5, ELF3 (Homo sapiens, UniProt P78545 1-371); details: protein: recombinant; tags: N-terminal GST; dsDNA, one strand shown
# T5 sequence: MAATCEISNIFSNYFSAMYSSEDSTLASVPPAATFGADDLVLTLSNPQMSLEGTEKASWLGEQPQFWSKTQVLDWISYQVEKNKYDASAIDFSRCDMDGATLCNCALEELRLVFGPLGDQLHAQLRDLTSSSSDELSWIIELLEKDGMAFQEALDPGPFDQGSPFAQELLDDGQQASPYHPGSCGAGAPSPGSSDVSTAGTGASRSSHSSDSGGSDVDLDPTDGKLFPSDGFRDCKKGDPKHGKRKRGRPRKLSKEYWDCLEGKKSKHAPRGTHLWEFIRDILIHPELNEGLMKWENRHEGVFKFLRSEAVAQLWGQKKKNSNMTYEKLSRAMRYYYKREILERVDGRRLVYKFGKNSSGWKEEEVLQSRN
# In short: as §1
# CRX = CRX (Homo sapiens, UniProt O43186 1-299); details: protein: recombinant; tags: N-terminal GST; dsDNA, one strand shown
# Sequence of CRX (O43186 whole entry): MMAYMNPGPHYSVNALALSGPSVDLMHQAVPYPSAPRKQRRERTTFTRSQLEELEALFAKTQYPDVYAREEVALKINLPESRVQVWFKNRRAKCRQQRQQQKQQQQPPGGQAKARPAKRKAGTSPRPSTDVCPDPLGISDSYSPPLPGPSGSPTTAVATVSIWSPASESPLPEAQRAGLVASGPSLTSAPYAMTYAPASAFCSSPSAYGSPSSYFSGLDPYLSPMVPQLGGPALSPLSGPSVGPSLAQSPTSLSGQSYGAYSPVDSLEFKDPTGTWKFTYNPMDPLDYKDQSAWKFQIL
# In short: as §1
# ETV1 = ETV1 (Homo sapiens, UniProt P50549 1-477); details: protein: recombinant; tags: N-terminal GST; dsDNA, one strand shown
# Sequence of ETV1 (P50549 whole entry): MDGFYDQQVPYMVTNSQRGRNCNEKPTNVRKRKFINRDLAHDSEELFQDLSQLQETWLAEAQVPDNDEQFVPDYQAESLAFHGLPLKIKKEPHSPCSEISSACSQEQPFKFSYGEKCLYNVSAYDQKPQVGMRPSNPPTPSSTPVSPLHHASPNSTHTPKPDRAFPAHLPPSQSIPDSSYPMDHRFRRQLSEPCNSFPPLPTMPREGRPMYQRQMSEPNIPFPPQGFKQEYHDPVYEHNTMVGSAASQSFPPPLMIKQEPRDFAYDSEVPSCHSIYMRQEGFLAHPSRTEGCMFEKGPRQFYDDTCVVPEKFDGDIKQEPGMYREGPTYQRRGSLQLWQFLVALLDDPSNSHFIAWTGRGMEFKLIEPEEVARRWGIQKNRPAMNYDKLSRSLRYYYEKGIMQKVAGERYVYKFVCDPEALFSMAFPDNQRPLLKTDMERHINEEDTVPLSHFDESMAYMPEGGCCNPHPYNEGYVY
# In short: as §1
# ERF = target: T6, ERF (Homo sapiens, UniProt P50548 1-548); details: protein: recombinant; tags: N-terminal GST; dsDNA, one strand shown
# T6 sequence: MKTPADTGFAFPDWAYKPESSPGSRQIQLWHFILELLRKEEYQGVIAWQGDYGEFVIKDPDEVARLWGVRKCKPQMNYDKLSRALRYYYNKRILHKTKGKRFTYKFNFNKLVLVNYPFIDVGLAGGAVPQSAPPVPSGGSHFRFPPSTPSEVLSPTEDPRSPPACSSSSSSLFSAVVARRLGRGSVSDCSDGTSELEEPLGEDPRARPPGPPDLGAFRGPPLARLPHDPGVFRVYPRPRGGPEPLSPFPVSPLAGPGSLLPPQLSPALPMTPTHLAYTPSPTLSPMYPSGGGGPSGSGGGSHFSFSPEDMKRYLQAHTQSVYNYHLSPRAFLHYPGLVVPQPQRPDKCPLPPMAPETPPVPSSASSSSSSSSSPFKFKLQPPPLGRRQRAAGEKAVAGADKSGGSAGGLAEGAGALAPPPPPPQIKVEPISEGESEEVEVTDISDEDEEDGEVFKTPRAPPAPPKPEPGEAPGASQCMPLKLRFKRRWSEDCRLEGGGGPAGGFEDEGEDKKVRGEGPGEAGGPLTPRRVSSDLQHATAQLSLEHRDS
# In short: as §1
# ETV3L = target: T7, ETV3L (Homo sapiens, UniProt Q6ZN32 1-361); details: protein: recombinant; tags: N-terminal GST; dsDNA, one strand shown
# T7 sequence: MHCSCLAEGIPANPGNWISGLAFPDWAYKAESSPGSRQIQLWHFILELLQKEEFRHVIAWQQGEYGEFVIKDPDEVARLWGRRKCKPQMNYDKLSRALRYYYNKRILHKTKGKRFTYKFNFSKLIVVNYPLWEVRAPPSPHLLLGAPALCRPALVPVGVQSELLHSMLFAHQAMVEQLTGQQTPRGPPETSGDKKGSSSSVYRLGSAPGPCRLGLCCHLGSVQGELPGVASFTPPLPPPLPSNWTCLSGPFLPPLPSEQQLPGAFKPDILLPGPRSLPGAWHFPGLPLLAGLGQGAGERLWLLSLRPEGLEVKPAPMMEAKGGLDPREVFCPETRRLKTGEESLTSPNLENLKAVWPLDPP
# In short: as §1
# ETS2 = target: T8, ETS2 (Homo sapiens, UniProt P15036 1-469); details: protein: recombinant; tags: N-terminal GST; dsDNA, one strand shown
# T8 sequence: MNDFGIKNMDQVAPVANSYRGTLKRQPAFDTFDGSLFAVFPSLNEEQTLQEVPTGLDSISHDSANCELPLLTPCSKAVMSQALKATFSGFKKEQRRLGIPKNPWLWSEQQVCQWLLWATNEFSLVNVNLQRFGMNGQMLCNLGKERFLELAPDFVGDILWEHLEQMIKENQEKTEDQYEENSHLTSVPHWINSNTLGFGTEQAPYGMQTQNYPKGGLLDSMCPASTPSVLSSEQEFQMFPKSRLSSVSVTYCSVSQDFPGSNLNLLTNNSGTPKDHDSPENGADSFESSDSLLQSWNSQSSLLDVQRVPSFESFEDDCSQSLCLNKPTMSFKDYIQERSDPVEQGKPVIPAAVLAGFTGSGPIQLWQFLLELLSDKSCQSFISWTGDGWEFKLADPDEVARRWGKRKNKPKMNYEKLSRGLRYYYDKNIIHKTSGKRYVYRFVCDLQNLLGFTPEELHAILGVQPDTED
# In short: as §1
# SPDEF = target: T9, SPDEF (Homo sapiens, UniProt O95238 1-335); details: protein: recombinant; tags: N-terminal GST; dsDNA, one strand shown
# T9 sequence: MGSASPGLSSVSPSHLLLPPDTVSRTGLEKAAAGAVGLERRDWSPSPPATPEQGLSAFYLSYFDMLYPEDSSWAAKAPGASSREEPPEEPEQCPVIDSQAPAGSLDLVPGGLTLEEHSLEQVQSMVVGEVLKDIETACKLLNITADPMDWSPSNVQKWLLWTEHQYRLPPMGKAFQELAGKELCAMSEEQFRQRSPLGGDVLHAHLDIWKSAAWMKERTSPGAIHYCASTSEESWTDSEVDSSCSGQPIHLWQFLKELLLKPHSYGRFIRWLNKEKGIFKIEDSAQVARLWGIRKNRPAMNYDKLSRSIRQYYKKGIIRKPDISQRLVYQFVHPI
# In short: as §1
# ETV7 = target: T10, ETV7 (Homo sapiens, UniProt Q9Y603 1-341); details: protein: recombinant; tags: N-terminal GST; dsDNA, one strand shown
# T10 sequence: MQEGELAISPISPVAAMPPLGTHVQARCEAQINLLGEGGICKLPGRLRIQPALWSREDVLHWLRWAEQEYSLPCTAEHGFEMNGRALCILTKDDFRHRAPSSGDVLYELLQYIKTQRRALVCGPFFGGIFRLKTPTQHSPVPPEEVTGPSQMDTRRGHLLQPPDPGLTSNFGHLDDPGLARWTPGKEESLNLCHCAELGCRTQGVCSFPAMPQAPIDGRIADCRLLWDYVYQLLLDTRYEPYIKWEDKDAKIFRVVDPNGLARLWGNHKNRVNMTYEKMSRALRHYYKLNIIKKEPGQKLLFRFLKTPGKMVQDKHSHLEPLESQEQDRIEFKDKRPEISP
# In short: as §1
# ELF5 = target: T11, ELF5 (Homo sapiens, UniProt Q9UKW6-2 1-255); details: protein: recombinant; tags: N-terminal GST; dsDNA, one strand shown
# T11 sequence: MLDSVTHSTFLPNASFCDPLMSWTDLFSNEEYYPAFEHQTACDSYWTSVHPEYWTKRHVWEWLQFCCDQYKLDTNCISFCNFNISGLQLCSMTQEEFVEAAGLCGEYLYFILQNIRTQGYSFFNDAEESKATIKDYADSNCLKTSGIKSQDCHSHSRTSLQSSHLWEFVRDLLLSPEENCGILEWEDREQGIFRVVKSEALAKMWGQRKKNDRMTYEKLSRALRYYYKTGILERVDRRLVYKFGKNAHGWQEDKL
# In short: as §1
# ETV3 = target: T12, ETV3 (Homo sapiens, UniProt P41162-2 1-143); details: protein: recombinant; tags: N-terminal GST; dsDNA, one strand shown
# T12 sequence: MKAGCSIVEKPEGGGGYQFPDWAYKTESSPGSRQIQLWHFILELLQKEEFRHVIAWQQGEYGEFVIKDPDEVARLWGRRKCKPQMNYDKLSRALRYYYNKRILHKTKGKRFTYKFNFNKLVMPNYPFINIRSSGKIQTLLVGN
# In short: as §1
# ETV6 = ETV6 (Homo sapiens, UniProt P41212 1-452); details: protein: recombinant; tags: N-terminal GST; dsDNA, one strand shown
# Sequence of ETV6 (P41212 whole entry): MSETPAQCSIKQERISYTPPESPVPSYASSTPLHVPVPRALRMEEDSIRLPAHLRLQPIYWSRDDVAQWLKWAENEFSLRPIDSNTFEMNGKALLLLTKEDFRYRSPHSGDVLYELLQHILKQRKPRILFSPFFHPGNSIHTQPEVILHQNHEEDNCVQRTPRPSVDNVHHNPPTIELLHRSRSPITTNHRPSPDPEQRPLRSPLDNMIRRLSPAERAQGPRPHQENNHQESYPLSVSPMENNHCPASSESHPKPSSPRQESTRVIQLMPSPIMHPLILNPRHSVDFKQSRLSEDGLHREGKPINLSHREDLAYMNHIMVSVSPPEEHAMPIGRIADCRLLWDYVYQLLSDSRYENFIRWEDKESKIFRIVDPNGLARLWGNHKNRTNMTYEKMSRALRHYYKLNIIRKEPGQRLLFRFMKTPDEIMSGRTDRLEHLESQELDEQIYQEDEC
# In short: as §1
sequence,measurement,setting,value
TATAAA,binding signal,FEV,"1.16 fold enrichment (6-mer frequency, TF over GST control)"
same,binding signal,ETV5,"1.18 fold enrichment (6-mer frequency, TF over GST control)"
same,binding signal,HSF1,"1.47 fold enrichment (6-mer frequency, TF over GST control)"
same,binding signal,SPIC,"1.26 fold enrichment (6-mer frequency, TF over GST control)"
same,binding signal,ELF4,"1.23 fold enrichment (6-mer frequency, TF over GST control)"
same,binding signal,ELK4,"1.32 fold enrichment (6-mer frequency, TF over GST control)"
same,binding signal,ETV2,"1.2 fold enrichment (6-mer frequency, TF over GST control)"
same,binding signal,ELF3,"1.33 fold enrichment (6-mer frequency, TF over GST control)"
same,binding signal,CRX,"1.85 fold enrichment (6-mer frequency, TF over GST control)"
same,binding signal,ETV1,"1.16 fold enrichment (6-mer frequency, TF over GST control)"
same,binding signal,ERF,"1.25 fold enrichment (6-mer frequency, TF over GST control)"
same,binding signal,ETV3L,"1.15 fold enrichment (6-mer frequency, TF over GST control)"
same,binding signal,ETS2,"1.27 fold enrichment (6-mer frequency, TF over GST control)"
same,binding signal,SPDEF,"1.21 fold enrichment (6-mer frequency, TF over GST control)"
same,binding signal,ETV7,"1.12 fold enrichment (6-mer frequency, TF over GST control)"
same,binding signal,ELF5,"1.24 fold enrichment (6-mer frequency, TF over GST control)"
same,binding signal,ETV3,"1.24 fold enrichment (6-mer frequency, TF over GST control)"
same,binding signal,ETV6,"1.21 fold enrichment (6-mer frequency, TF over GST control)"
